In PubChem BioAssay (NCATS) one finds Potency and outcome data, which are given here for eight compounds.

A short description of test [1]: Vero cells viability qHTS for Zika virus inhibitors (AID 1347167). In a few lines:
(§1)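 Cells seeded at 2.5 x 10^5 cells/mL in DMEM with 4% FBS and attached overnight at 37 degrees C, then exposed to compound for 24 to 48 hours. Viability read as ATP content by CellTiter Glo luminescence.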
(qHTS replaces the single test concentration by a dilution series.)

Test [2] can be described thus: HepG2 cells viability qHTS for Zika virus inhibitors (AID 1347168). In a few lines:
as §1

Test [3] in a line: Tertiary RLuc qRT-PCR qHTS assay for Zika virus inhibitors (AID 1347169). Further: nearly all actives have a fitted effect of over 55% in size. Further: potency means the concentration at half of the fitted maximal effect. The method, boiled down:
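Vero cells (1,000/well) infected with recombinant ZIKV-RLuc (Cambodian) at MOI 1-2 after compound addition, 48-72 hrs at 37 degrees C. Live-cell Renilla luciferase substrate added; luminescence read after 1-1.5 hrs.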
A general note: In qPCR the cycle at which signal appears reflects the starting amount.

Results filed as inconclusive are left out. Entries that show only a call come without a potency. Activity calls are given as the source filed them. The call rests on the fitted dose curve; in most records, active means well fitted curve in the direction sought with a large enough effect; inconclusive means small, poorly fitted or top-dose-only effect, or another doubt; inactive means no such curve, though single readings can be large; an effect the other way counts as inactive or inconclusive.

As to `CS(=O)c1ccc(-c2nc(-c3ccc(F)cc3)c(-c3ccncc3)[nH]2)cc1` (stereo not drawn), the Potency entry in test [1] is “inactive”. In addition, the call in test [2] was inactive.
For the compound `CN(C)c1cc(NC(=O)CNC(C)(C)C)c(O)c2c1C[C@@H]1C[C@H]3[C@H](N(C)C)C(=O)C(C(N)=O)=C(O)[C@@]3(O)C(=O)C1=C2O`, the Potency result in test [1] and in test [3] was “inactive” throughout. In addition, the compound was called inactive in test [2].
Turning to `NC(=O)c1ccc2nc(-c3ccc(Oc4ccc(Cl)cc4)cc3)[nH]c2c1`, the Potency entry in test [1] is “inactive”. Besides, in test [2], the call was inactive.
On to `Cc1cc(OCCCc2c(C(=O)O)n(Cc3cccnc3)c3c(-c4c(COc5ccc(N6CCN([S+](C)(=O)[O-])CC6)cc5)nn(C)c4C)cccc23)cc(C)c1Cl`, for which the compound was called inactive in test [2].
In the case of `CC(=O)Nc1ccc([C@H](C)C(=O)Nc2ncc(C(C)C)s2)cc1`, the Potency entry in test [1] is “inactive”. For the same compound, in test [2], the compound was classed as inactive. Also, in test [3], the Potency was 1.04 µM (active).
In the case of `CC1CCC(C(=O)N(c2cc(C#CC(C)(C)C)sc2C(=O)O)C2CCC(O)CC2)CC1` (stereo not drawn), the Potency result in test [1] is “inactive”. Besides, in test [2], the outcome was inactive.
Regarding `C[C@H](NC(=O)C(=O)Nc1ccccc1C(C)(C)C)C(=O)N[C@@H](CC(=O)O)C(=O)COc1c(F)c(F)cc(F)c1F`, the Potency entry in test [1] and in test [3] was “inactive” in each case. For the same compound, the call in test [2] was inactive.
With `Cc1ccn(-c2ccc(-c3ncco3)cc2)c(=O)c1-c1ccc2nc(N)ncc2c1`, the Potency result in test [1] was “inactive”. For the same compound, the call in test [2] was inactive.
